# Measured values from PubChem BioAssay.
# Activity calls are given as the source filed them. Unless noted, no rule for the calls is given here.
# Key:
# [1] = test system: Wnt5a (protein binding on small-molecule microarray); experiment: Wnt5a binders on small-molecule microarray, primary screen, biophysical, 635/667 nm fluorescence (AID 1142); conditions: 635 nm fluorescence, higher = more signal;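 also: fluorescence read at 667 nm with signal to noise per printed feature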
# [2] = cell viability in Huh7 cells, primary screen, cytotoxicity control for HCV replication inhibitor project, CellTiter-Glo luminescence, basal, 48 h (AID 1143); conditions: Huh7 HCV replicon, higher = more signal, called active from +8 up or from −8 down;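 also: Huh7 hepatoma cells carrying a hepatitis C replication reporter with no stimulus; test concentration not given here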
# [3] = P. aeruginosa biofilm formation inhibitors, primary screen, PAO1 strain, BacTiter-Glo luminescence, LB-PBS (AID 1144); conditions: 12 h, higher = more signal
# [4] = CREB reporter modulators without forskolin, primary screen, cell-based, PC12, CRE-LacZ reporter, unstimulated (AID 1145); conditions: no forskolin, luminescence, 4.5 h, higher = more signal, called active from +8 up or from −8 down
# [5] = CREB reporter modulators under forskolin, primary screen, cell-based, PC12, CRE-LacZ reporter, forskolin-stimulated (AID 1146); conditions: luminescence, 4.5 h, higher = more signal, called active from +8 up or from −8 down;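 also: PC12 cells with 6xCRE LacZ reporter stimulated by forskolin 10 µM; beta-galactosidase reporter signal reflecting CREB driven transcription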
# [6] = biological target: Streptavidin (Streptomyces avidinii) (UniProt P22629); experiment: streptavidin binders on small-molecule microarray, primary screen, artefact control for SMM compound annotation, biophysical, 635/667 nm fluorescence (AID 1147); conditions: streptavidin binding, higher = more signal;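 also: signal reflects streptavidin binding to arrayed compounds as a control protein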
# [7] = small-molecule binders of probe aInhba, primary screen, biochemical, small-molecule microarray, 635/667 nm fluorescence (AID 1148); conditions: higher = more signal;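 also: score merges 667nm spot fluorescence with signal-to-noise for antibody binding to printed compounds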
# [8] = biological target: Torsin-1A (Homo sapiens) (UniProt O14656); experiment: torsin A binders from cell lysate, primary screen, small-molecule microarray, wild-type, 635/667 nm (AID 1149); conditions: COS7 hTOR1A-WT lysate, 635 nm fluorescence, higher = more signal
# [9] = biological target: Torsin-1A (Homo sapiens) (UniProt O14656); experiment: small-molecule binders of mutant TOR1A in lysate, primary screen, cell lysate, small-molecule microarray, COS7 lysate, 635/667 nm fluorescence (AID 1150); conditions: COS7 hTOR1A mutant lysate, 635 nm fluorescence, higher = more signal;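 also: score pools 667 nm emission and signal to noise measuring lysate protein binding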
# [10] = test system: Sonic hedgehog protein (Shh); experiment: small-molecule binders of Shh protein, primary screen, biochemical, small-molecule microarray, 635/667 nm fluorescence (AID 1151); conditions: small-molecule microarray binding, 635 nm fluorescence; higher = more signal;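 also: Shh protein binding to compounds spotted on small-molecule microarray slides; score combines spot fluorescence intensity with signal-to-noise across triplicate slides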
# [11] = E. coli DRC41 culture turbidity changes, primary screen, E. coli filamentation inducer project, strain DRC41, OD650, 48 h (AID 1152);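 also: E. coli MC1000 strain DRC41 lacking acrAB efflux pump and sulA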; conditions: E. coli DRC41 (acrAB sulA), higher = more signal, called active from +8 up or from −8 down
# [12] = small-molecule binders of probe aLefty1, primary screen, biochemical, small-molecule microarray, 635/667 nm fluorescence (AID 1153); conditions: higher = more signal;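 also: score merges spot fluorescence with signal-to-noise ratio from the scanned slide images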
# [13] = PSAC antagonists in infected red cells, primary screen, cell-based, P. falciparum Indochina, OD700, 1 h (AID 1154); conditions: P. falciparum Indochina infected RBC osmotic lysis, higher = more signal, called active from +8 up or from −8 down
# [14] = PSAC antagonists in infected red cells, primary screen, cell-based, P. falciparum Indochina, OD700, 2 h (AID 1155);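 also: lysis reports solute entry through the parasite surface anion channel PSAC; channel blockers reduce lysis of infected cells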; conditions: P. falciparum Indochina infected erythrocytes, osmotic lysis OD700; higher = more signal, called active from +8 up or from −8 down
# [15] = osmotic lysis modulators in infected erythrocytes, primary screen, PSAC antagonist project, cell-based, P. falciparum Indochina, OD700, 3 h (AID 1156); conditions: higher = more signal, called active from +8 up or from −8 down
# [16] = PSAC antagonists in infected red cells, primary screen, cell-based, P. falciparum Indochina, OD700, 18 h (AID 1157); conditions: P. falciparum Indochina infected erythrocytes, osmotic lysis OD700, 18 h; higher = more signal, called active from +8 up or from −8 down
# [17] = modulators of S6 phosphorylation in cells, primary screen, cell-based, A549, cytoblot, luminescence, serum-stimulated (AID 1158); conditions: A549 phospho-S6 cytoblot, 5 h, higher = more signal;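 also: serum-stimulated A549 lung adenocarcinoma cells; signal is phosphorylated S6 detected by cytoblot immunostaining with HRP secondary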
# [18] = biological target: NADPH oxidase 2 (Homo sapiens) (UniProt P04839); experiment: NOX2-dependent H2O2 signal modulators, primary screen, NOX inhibitor project, cell-based, HEK293-NOX2, PMA-stimulated, Amplex Red fluorescence (AID 1159); conditions: 45 min, higher = more signal, called active from +8 up or from −8 down; also: test concentration not given here
# [19] = biological target: NADPH oxidase 4 (Homo sapiens) (UniProt Q9NPH5); experiment: NOX4-dependent H2O2 signal modulators, primary screen, NOX inhibitor project, cell-based, HEK293-NOX4, tetracycline-induced, Amplex Red fluorescence (AID 1160); conditions: 45 min, higher = more signal, called active from +8 up or from −8 down
# [20] = biological target: NADPH oxidase 5 (Homo sapiens) (UniProt Q96PH1); experiment: NOX5-dependent H2O2 signal modulators, primary screen, NOX inhibitor project, cell-based, HEK293-NOX5, Amplex Red fluorescence (AID 1161); conditions: HEK293-NOX5, ionomycin, 45 min, higher = more signal
# NADPH oxidase 5 (Homo sapiens), sequence (Q96PH1 whole entry, looked up): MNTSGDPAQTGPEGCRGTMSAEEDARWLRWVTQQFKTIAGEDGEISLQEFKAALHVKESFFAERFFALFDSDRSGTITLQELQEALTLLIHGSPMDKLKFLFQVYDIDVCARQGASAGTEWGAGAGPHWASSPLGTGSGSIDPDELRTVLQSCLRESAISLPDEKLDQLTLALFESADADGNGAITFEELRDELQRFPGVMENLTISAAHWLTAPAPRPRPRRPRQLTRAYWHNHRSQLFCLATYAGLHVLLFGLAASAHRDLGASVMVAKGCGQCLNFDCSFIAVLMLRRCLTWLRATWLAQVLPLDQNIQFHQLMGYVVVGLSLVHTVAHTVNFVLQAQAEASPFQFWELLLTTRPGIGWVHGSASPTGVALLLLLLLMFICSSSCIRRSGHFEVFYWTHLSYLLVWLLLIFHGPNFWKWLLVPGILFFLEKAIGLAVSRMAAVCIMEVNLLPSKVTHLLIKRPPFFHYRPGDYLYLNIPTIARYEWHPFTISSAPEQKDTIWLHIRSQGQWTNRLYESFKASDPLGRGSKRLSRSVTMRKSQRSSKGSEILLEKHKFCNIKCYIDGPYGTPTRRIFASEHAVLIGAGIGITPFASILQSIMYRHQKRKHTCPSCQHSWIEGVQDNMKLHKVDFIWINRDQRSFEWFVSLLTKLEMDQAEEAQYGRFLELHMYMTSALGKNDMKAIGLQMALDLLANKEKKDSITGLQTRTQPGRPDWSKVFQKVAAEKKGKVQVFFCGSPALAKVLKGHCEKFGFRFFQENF
# Streptavidin (Streptomyces avidinii), sequence (P22629 whole entry, looked up): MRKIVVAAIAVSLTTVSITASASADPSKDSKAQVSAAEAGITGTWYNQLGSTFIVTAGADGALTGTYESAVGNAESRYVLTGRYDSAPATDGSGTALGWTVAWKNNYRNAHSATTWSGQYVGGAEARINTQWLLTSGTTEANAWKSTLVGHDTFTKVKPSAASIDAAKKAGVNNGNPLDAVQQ
# Torsin-1A (Homo sapiens), sequence (O14656 whole entry, looked up): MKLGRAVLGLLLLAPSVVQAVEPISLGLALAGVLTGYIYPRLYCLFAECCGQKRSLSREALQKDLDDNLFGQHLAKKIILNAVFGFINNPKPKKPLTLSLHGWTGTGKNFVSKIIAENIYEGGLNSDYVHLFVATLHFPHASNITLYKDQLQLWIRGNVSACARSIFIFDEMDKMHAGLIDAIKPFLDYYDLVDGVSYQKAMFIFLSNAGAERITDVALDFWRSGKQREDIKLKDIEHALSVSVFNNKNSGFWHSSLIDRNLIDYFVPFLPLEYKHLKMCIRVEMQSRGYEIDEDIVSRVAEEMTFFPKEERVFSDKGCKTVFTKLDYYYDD
# NADPH oxidase 4 (Homo sapiens), sequence (Q9NPH5 whole entry, looked up): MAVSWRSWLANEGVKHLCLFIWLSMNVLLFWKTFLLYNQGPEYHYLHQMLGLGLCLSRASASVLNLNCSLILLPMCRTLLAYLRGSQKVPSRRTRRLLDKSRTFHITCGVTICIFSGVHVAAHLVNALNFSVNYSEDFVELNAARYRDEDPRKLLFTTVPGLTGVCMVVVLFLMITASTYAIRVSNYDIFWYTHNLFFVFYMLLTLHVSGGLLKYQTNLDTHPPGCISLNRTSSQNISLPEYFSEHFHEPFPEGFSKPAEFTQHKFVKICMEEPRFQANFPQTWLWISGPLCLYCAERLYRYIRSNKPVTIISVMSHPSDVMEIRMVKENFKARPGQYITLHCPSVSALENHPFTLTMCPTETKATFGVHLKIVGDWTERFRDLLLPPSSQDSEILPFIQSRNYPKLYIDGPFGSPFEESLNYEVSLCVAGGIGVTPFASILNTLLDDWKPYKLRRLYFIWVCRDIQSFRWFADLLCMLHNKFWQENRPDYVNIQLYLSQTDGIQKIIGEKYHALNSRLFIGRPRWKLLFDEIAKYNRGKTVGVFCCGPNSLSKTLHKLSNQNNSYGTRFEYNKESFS
# NADPH oxidase 2 (Homo sapiens), sequence (P04839 whole entry, looked up): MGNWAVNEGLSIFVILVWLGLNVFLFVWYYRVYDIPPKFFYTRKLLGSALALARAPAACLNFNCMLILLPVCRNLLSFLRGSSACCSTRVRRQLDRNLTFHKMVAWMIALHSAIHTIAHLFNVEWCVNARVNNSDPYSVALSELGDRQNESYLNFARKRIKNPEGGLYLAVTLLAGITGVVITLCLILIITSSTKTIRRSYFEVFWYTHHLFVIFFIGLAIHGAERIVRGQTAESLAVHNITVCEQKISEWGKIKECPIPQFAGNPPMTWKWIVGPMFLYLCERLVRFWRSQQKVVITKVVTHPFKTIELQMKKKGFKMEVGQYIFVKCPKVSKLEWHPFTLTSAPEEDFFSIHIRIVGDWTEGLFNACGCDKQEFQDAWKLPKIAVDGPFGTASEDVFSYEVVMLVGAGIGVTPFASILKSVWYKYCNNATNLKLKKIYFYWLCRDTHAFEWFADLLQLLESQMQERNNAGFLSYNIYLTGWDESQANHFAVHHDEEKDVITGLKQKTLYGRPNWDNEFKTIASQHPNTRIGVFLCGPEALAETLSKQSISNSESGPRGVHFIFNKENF
Compound,composite z-score [1],z-score [2],z-score [3],z-score [4],z-score [5],composite z-score [6],composite z-score [7],composite z-score [8],composite z-score [9],composite z-score [10],z-score [11],composite z-score [12],z-score [13],z-score [14],z-score [15],z-score [16],z-score [17],z-score [18],z-score [19],z-score [20]
CN(C)CCCCCCNC(=O)[C@H]1C[C@H]2C(=O)N3CCC[C@H]3C(=O)N2[C@H]1c1ccc(O)cc1,0.899,-0.865 (inactive),0.332 (inactive),-0.268 (inactive),-0.933 (inactive),0.192,0.019,1.95,-0.118,2.04,1.47 (inactive),0.0811,0.89 (inactive),0.326 (inactive),-0.664 (inactive),0.253 (inactive),-0.549,0.544 (inactive),-1.28 (inactive),-0.0199
COC(=O)[C@]1(CCC(=O)OC(C)(C)C)N=C(c2ccc(OCCCO)cc2)O[C@@H]1c1ccccc1CN=[N+]=[N-],0.714,-4.56 (inactive),0.283 (inactive),1.77 (inactive),-0.955 (inactive),0.0874,0.24,-0.351,-0.0282,0.712,-1.68 (inactive),0.235,30.3 (active),28.3 (active),-0.615 (inactive),5.71 (inactive),-0.0021,-3.48 (inactive),-1.72 (inactive),-2.41
CCN(CC)c1ccc(N2CC=CC34O[C@@H]5C=CCCOC(=O)C5[C@H]3C(=O)N(CCCCCCO)[C@@H]4C2=O)cc1 (stereo not given in full),-0.212,-1.32 (inactive),-1.35 (inactive),-1.85 (inactive),-0.716 (inactive),-0.729,-0.209,0.454,1.57,-0.179,3.12 (inactive),-0.0361,1.25 (inactive),0.392 (inactive),0.474 (inactive),-0.53 (inactive),0.872,-0.089 (inactive),0.576 (inactive),0.762
O=C1O[C@@H](c2ccccc2)[C@@H](c2ccccc2)N2[C@@H](c3ccccc3OCCO)[C@]3(C(=O)Nc4ccccc43)[C@@H](C(=O)Nc3nc4ccccc4s3)[C@H]12,0.371,-5.91 (inactive),-0.311 (inactive),0.568 (inactive),3.07 (inactive),1.9,0.286,0.469,0.972,2.03,0.533 (inactive),1.14,2.02 (inactive),1.59 (inactive),0.0197 (inactive),-1.52 (inactive),1.53,0.188 (inactive),-0.547 (inactive),-1.6
C=CCNC(=O)[C@H]1[C@@H]2C(=O)O[C@@H](c3ccccc3)[C@@H](c3ccccc3)N2[C@@H](c2ccccc2OCCO)[C@]12C(=O)Nc1ccc(C#CCC(C(=O)OC)C(=O)OC)cc12,0.761,-3.8 (inactive),0.608 (inactive),-0.0784 (inactive),0.876 (inactive),0.999,0.277,0.954,1.06,1.84,0.0038 (inactive),0.924,5.08 (inactive),1.84 (inactive),-0.223 (inactive),0.909 (inactive),-0.318,1.62 (inactive),0.834 (inactive),1.5
CCS[C@H]1[C@@H](C(=O)O)[C@H](c2ccc(C)cc2)N(S(=O)(=O)c2ccc(C)cc2)[C@@H]1CC,0.261,-0.0715 (inactive),-0.54 (inactive),-0.928 (inactive),-0.334 (inactive),0.68,0.206,-0.0832,0.477,-0.7,0.409 (inactive),0.157,1.56 (inactive),1.02 (inactive),-0.129 (inactive),0.831 (inactive),-0.0726,0.983 (inactive),-0.149 (inactive),0.271
COC(=O)[C@@]1(Cc2ccc(OC)cc2)[C@H]2c3cc(C(=O)N4CCCC4)n(Cc4ccc(O)c(OC)c4)c3C[C@H]2CN1C(=O)c1ccccc1,1.22,-1.28 (inactive),-0.117 (inactive),0.962 (inactive),0.549 (inactive),2.18,1.21,-0.208,0.669,-0.466,-0.703 (inactive),0.622,5.08 (inactive),0.722 (inactive),1.04 (inactive),0.739 (inactive),0.299,-2.31 (inactive),-4.7 (inactive),-4.33
CC(C)C(=C=CC[C@@H](O)c1ccc(OCCO)cc1)C[C@@H](O)c1ccccn1,0.207,-0.661 (inactive),0.205 (inactive),0.145 (inactive),1.4 (inactive),0.0453,-0.231,0.75,0.205,2.26,-0.197 (inactive),-0.101,6.54 (inactive),0.977 (inactive),0.166 (inactive),0.479 (inactive),-0.652,0.0116 (inactive),0.26 (inactive),-0.124
CCCc1cc2c(n1Cc1cc(F)cc(F)c1)C(C)C1CN(C(=O)c3ccccc3)C(C)(C(=O)OC)C21 (stereo not given),0.239,-2.5 (inactive),0.335 (inactive),0.587 (inactive),1.31 (inactive),1.4,0.786,0.361,1.58,-0.236,-1.55 (inactive),0.269,3.82 (inactive),0.144 (inactive),1.95 (inactive),0.251 (inactive),-0.712,-1.69 (inactive),-2.91 (inactive),-2.52
